Data on 18 molecules can be found in PubChem BioAssay AID2515 (National Center for Advancing Translational Sciences (NCATS), 2010).

SMILES strings stand for the structures. Inconclusive results are not listed. Active and inactive are the calls of the source. Calls follow the shape of the dose curve; as a rule, active = well fitted inhibition curve with a large enough effect; inconclusive = small, poorly fitted or top-dose-only effect; inactive = flat fitted curve, though single readings scatter.

Luciferin 4-monooxygenase (Photinus pyralis), sequence (P08659 whole entry, looked up, canonical isoform): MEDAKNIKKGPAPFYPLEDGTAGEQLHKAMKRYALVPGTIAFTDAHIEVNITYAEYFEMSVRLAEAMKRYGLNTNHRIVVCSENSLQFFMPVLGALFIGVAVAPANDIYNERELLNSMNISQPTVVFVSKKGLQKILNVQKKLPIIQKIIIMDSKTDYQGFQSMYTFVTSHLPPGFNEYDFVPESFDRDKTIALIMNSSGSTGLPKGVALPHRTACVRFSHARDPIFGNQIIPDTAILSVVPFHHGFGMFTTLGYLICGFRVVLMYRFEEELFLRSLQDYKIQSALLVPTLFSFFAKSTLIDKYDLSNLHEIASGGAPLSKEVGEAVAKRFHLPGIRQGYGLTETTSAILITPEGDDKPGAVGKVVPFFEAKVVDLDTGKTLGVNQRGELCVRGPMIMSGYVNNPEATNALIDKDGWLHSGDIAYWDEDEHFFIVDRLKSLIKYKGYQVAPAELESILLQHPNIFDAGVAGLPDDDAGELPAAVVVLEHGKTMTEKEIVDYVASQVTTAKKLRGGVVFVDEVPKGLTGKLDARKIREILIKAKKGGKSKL

For this experiment, the target named is Luciferin 4-monooxygenase (Photinus pyralis) (UniProt P08659). The experiment is described as follows: Counterscreen Assay for Enhancers of SMN2 Splice Variant Expression: Interaction with Luciferase Reporter for Probe SAR. The note with it: purified firefly luciferase, luminescence inhibition; series mostly up to 51 µM; activity, negative = inhibition: at the top concentration. The source says:
NIH Chemical Genomics Center [NCGC] NIH Molecular Libraries Probe Production centers Network [MLPCN] MLPCN Grant: R03 MH084179-01 Assay Submitter (PI): Elliot Androphy NCGC Assay Overview: Spinal muscular atrophy (SMA) is caused by insufficient levels of the survival motor neuron protein SMN. The SMN locus on chromosome 5q13 contains two inverted copies of SMN called SMN1 and SMN2 which are 99% identical at the amino acid level. SMN1 is a fully functional protein and SMN2 skips exon 7 90% of the time. Skipping of exon 7 produces non-functional protein product. 10% of the SMN2 protein includes exon 7 and is fully functional. In the SMA disease state, mutations in the SMN1 locus are the cause of the disease state. Because only 10% of SMN2 is of the fully functional form, it is not sufficient to overcome the deficiency produced by the loss of the SMN1 product. A therapy that either increases the amount of SMN2 product made increases the inclusion of exon 7 has been proposed for the treatment of SMA. We have designed an assay to identify small molecules that can increase the amount of functional SMN2 product by appending a luciferase reporter gene after the native SMN2 gene, such that inclusion of exon 7 in the expressed product places the luciferase sequence in frame, thus generating functional luciferase enzyme. One potential source of false positives in the primary screening assay is stabilization of the reporter luciferase via direct binding. This assay attempts to identify such compounds by screening directly for luciferase activity in the absence of the cellular system.
NCGC Assay Protocol Summary: The primary screen utilizes a luciferase reporter gene assay, combining the promoter and splicing based cassettes in tandem with the major portion of the native SMN1 cDNA, and then transfected into HEK293 cells. Compounds that modulate luciferase signal presumably modulate expression of […]. In this assay, we utilize purified firefly luciferase in lieu of a cellular reporter to identify compounds interacting directly with luciferase in the primary screen. Sequence, Parameter, Value, Description (1) Reagent, 2.5 uL, Enzyme in buffer (note A) (2) Compound, 23 nL, From stock solutions (3) Time, 5 minutes, Room temp (4) Reagent#2.5 ul, Luciferase detection reagent (note B) (5) Detector, 1 sec integrate, Luminescent read on Viewlux (note C) Sigma enzyme (1 mg) considered to be MW 61,000 diluted in 357 ul assay buffer to 50 uM stock. A - Enzyme and buffer consists of 50 mM Tris-acetate pH 7.6, 10 mM Mg acetate 0.05% BSA, 0.01% Tween and 5 nM firefly luciferase B - Detection reagent = britelite plus diluted 1:10 in PBS C - Viewlux settings were 1 second integration medium sensitivity Keywords: Spinal muscular atrophy, SMA, SMN2, high throughput screening, MLSMR, MLPCN, NIH Roadmap, qHTS and NCGC
For orientation: Counterscreens check selectivity or assay interference.
On to `NC(=O)C1CCN(c2nc(-c3cc4ccccc4o3)cs2)CC1`, for which the Potency is 31.8 µM (active). For `Cn1ccc2cc(-c3csc(N4CCC(C(N)=O)CC4)n3)ccc21`, the Potency is 10.1 µM (active). As to `NC(=O)C1CCN(c2nc(-c3ccc4c(c3)OCCO4)cs2)CC1`, the Potency is 4.5 µM (active). With `CS(=O)(=O)c1cccc(-c2csc(N3CCC(C(N)=O)CC3)n2)c1`, the “activity, negative = inhibition” value is -14% (inactive). Regarding `NC(=O)C1CCN(c2nc(-c3ccccc3F)cs2)CC1`, the Potency was 35.7 µM (active). As for `NC(=O)C1CCN(c2nc(-c3ccccc3C(F)(F)F)cs2)CC1`, the “activity, negative = inhibition” value was -15.8% (inactive). For `CS(=O)(=O)c1ccccc1-c1csc(N2CCC(C(N)=O)CC2)n1`, the “activity, negative = inhibition” value is -16.9% (inactive).

As to `CN(C)c1ccccc1-c1csc(N2CCC(C(N)=O)CC2)n1`, the “activity, negative = inhibition” value was -14% (inactive).

For the molecule `NC(=O)C1CCN(c2nc(-c3ccc(Br)cc3)cs2)CC1`, the Potency was 40.1 µM (active). Turning to `NC(=O)C1CCN(c2nc(-c3ccccc3N)cs2)CC1`, the “activity, negative = inhibition” value was -14% (inactive).

As to `Cc1ccc(-c2csc(N3CCC(C(N)=O)CC3)n2)cc1`, the Potency was 12.7 µM (active). As to `NC(=O)C1CCN(c2nc(-c3cccc(N)c3)cs2)CC1`, the “activity, negative = inhibition” value is -24.6% (inactive). Take `Cc1noc(C)c1-c1csc(N2CCC(C(N)=O)CC2)n1`: the “activity, negative = inhibition” value was -12.3% (inactive). Consider `NC(=O)C1CCN(c2nc(-c3ccc(F)cc3)cs2)CC1`, for which the Potency was 28.4 µM (active). For `NC(=O)C1CCN(c2nc(-c3ccc4ccccc4c3)cs2)CC1`, the Potency was 31.8 µM (active). Take `CN(C)c1cccc(-c2csc(N3CCC(C(N)=O)CC3)n2)c1`: the Potency was 12.7 µM (active). With `NC(=O)C1CCN(c2nc(-c3cccnc3)cs2)CC1`, the “activity, negative = inhibition” value was -12.3% (inactive).

Take `CN(C)C(=O)c1cccc(-c2csc(N3CCC(C(N)=O)CC3)n2)c1`: the “activity, negative = inhibition” value is -19.3% (inactive).
